The source made the active and inactive calls. The call rests on the fitted dose curve; in most records, active means well fitted curve in the direction sought with a large enough effect in the repeat runs; inconclusive means weak or mixed curves; inactive means flat fitted curve, though single readings scatter.
On the % scale 0 is the no-effect control and ±100 the full control effect.

The experiment is described as follows: qHTS assay to test for compound auto fluorescence at 460 nm (blue) in HepG2 cell free culture (AID 720685). Conditions: Cell-free culture medium, blue autofluorescence 405/460 nm; series mostly up to 46 µM; fluorescence, % of fluorescent control: at the top concentration. From the text: U.S. Tox21 Program National Center for Advancing Translational Sciences [NCATS] NIH Chemical Genomics Center [NCGC] U.S. Environmental Protection Agency [EPA] National Institutes of Environmental Health Sciences [NIEHS] National Toxicology Program [NTP] U.S. Food and Drug Administration [FDA] Tox21 Assay Overview: Compound auto fluorescence often interferes with screening of the compound library against various biological targets and signaling pathways. Some of these compounds may have fluorophoric properties. Such properties may interfere with the assay outputs resulting in false positives and/or negatives. To decrease such complications and ensure the compound activities are relevant in terms of biological response, the Tox21 10K compound library was screened for auto fluorescence. From the fluorophores used as reporter signals in our screening assays, the auto fluorescence equivalencies of compounds against three fluorophores have been evaluated: Triamterene, Fluorescein and Rose Bengal sodium for blue, green and red fluorescence, respectively. The fluorescence intensities were measured using Excitation/Emission wavelengths at 405/460nm, 485/535nm and 540/590nm for blue, green and red labels, respectively. This assay includes the blue fluorescence data.
Tox21 Assay Protocol Summary: 5 uL of culture medium (MEM containing 10% FBS) per well was dispensed into black wall/clear bottom 1536-well plates using a Multidrop Combi Dispenser (ThermoFisher Scientific, Waltham, MA). After 23 nL compound or DMSO vehicle was transferred into assay plate by a pintool work station (Kalypsys, San Diego, CA), fluorescence intensities in the assay plates were measured by an Envision (PerkinElmer, Shelton, CT) plate reader using three labels for measuring blue, green and red fluorescence at […] 460, 535 and 590nm respectively.
(In general: In qHTS, concentration-response curves come from the screen itself.)
On to `CC(=O)OCC1=C(C(=O)O)N2C(=O)[C@@H](NC(=O)Cc3ccccc3)[C@H]2SC1`, for which the “fluorescence, % of fluorescent control” value is 1.21% (inactive).

For `CC1CCCC(C)N1NC(=O)c1ccc(Cl)c(S(N)(=O)=O)c1` (stereo not given), the “fluorescence, % of fluorescent control” value is -0.0112% [at 18.6 µM] (inactive).

Consider `O=C(CCCCCCCCc1cccnc1)N1CCC(C=C(c2ccccc2)c2ccccc2)CC1`, for which the “fluorescence, % of fluorescent control” value was 0.481% [at 91.3 µM] (inactive).

As for `C=C1[C@H](CO)[C@@H](O)C[C@@H]1n1cnc2c(=O)[nH]c(N)nc21`, the “fluorescence, % of fluorescent control” value is -0.0024% (inactive).

For `O=C(O)c1ccc(NC2OC[C@@H](O)[C@H](O)[C@H]2O)cc1` (stereo not given in full), the “fluorescence, % of fluorescent control” value is 0.181% (inactive).

As to `C/C=C/C1=C(C(=O)O)N2C(=O)[C@@H](NC(=O)[C@H](N)c3ccc(O)cc3)[C@H]2SC1`, the “fluorescence, % of fluorescent control” value is 0.698% (inactive).

Turning to `O=C1OC(=O)c2cc(-c3ccc4c(c3)C(=O)OC4=O)ccc21`, the “fluorescence, % of fluorescent control” value is 0.0067% [at 91.3 µM] (inactive).

For `O=C(Nc1ccccc1)c1cc(Cl)ccc1O`, the “fluorescence, % of fluorescent control” value was -0.125% [at 91.3 µM] (inactive).

Consider `COc1cccc(-c2ccc(/C=C\CN3CCCCCC3)cc2Cl)c1`, for which the “fluorescence, % of fluorescent control” value is -0.11% [at 91.3 µM] (inactive).

In the case of `CC[C@@]1([C@@H]2O[C@@H]([C@H]3O[C@@](O)(CO)[C@H](C)C[C@@H]3C)C[C@@H]2C)CC[C@H]([C@]2(C)CC[C@]3(C[C@H](O)[C@@H](C)[C@@H]([C@@H](C)[C@@H](OC)[C@H](C)C(=O)O)O3)O2)O1` (stereo in doubt), the Potency result was “inactive”.

As to `COc1ccc([C@@H]2CC(=O)c3c(O)cc(O[C@@H]4O[C@H](CO[C@@H]5O[C@@H](C)[C@H](O)[C@@H](O)[C@H]5O)[C@@H](O)[C@H](O)[C@H]4O)cc3O2)cc1O`, the “fluorescence, % of fluorescent control” value is 0.0854% [at 18.6 µM] (inactive).

In the case of `SC1CCCCC1`, the “fluorescence, % of fluorescent control” value is 0.0316% [at 95.7 µM] (inactive).

Regarding `CCOC(=O)Cc1ccc(-c2ccccc2)cc1`, the “fluorescence, % of fluorescent control” value is 0.125% (inactive).

On to `CCC(=O)OC(OP(=O)(CCCCc1ccccc1)CC(=O)N1C[C@H](C2CCCCC2)C[C@H]1C(=O)O)C(C)C` (stereo not given in full), for which the “fluorescence, % of fluorescent control” value is -0.105% (inactive).

For `CN1[C@@H](CC(=O)c2ccccc2)CCC[C@H]1C[C@H](O)c1ccccc1`, the “fluorescence, % of fluorescent control” value was 0.0455% (inactive).

For `C[C@@H]1C(=O)NC2=Nc3cccc(Cl)c3CN21`, the “fluorescence, % of fluorescent control” value was 0.219% (inactive).

Turning to `CNC(=O)C[C@@H](N)C(=O)N[C@@H](C(=O)N[C@@H]1C(=O)N2[C@@H]1SC(C)(C)[C@@H]2C(=O)O)c1ccc(O)cc1`, the “fluorescence, % of fluorescent control” value is 0.0913% (inactive).

Regarding `O=C(Cn1cnnn1)N[C@@H]1C(=O)N2C(C(=O)O)=C(CSc3nncs3)CS[C@H]12`, the Potency result is “inactive”.

Consider `Cc1c(O)c(=O)ccn1C`, for which the “fluorescence, % of fluorescent control” value was -0.0963% (inactive).

As for `CC(C)(C)c1ccc2c(S(=O)(=O)O)c(C(C)(C)C)ccc2c1`, the Potency entry is “inactive”.

Regarding `CCCCCCCCCCCCCCCCC(C(=O)O)C(O)(CC(=O)O)C(=O)O` (stereo not given), the “fluorescence, % of fluorescent control” value is -0.0785% (inactive).

As to `CC(C)=CCC/C(C)=C/CC/C(C)=C/CC/C(C)=C/CC1=C(C)C(=O)c2ccccc2C1=O`, the Potency entry was “inactive”.

On to `O=C(O)COc1ccccc1/C=N/NC(=O)c1ccncc1`, for which the “fluorescence, % of fluorescent control” value was -0.0098% (inactive).

`O=C(CCCN1CCN2CCCC2C1)c1ccc(F)cc1` (stereo not given): the “fluorescence, % of fluorescent control” value was -0.0169% (inactive).

Regarding `NCC(O)CC(=O)O` (stereo not given), the “fluorescence, % of fluorescent control” value is 0.0184% (inactive).

For `Cc1cn([C@H]2C[C@H](O)[C@@H](CO)O2)c(=O)[nH]c1=O`, the “fluorescence, % of fluorescent control” value is -0.0906% (inactive).

In the case of `O=C1C2CC3CC1CC(O)(C3)C2`, the “fluorescence, % of fluorescent control” value is 0.0402% (inactive).

With `CO/N=C(\C(=O)N[C@@H]1C(=O)N2C(C(=O)O)=C(CSc3cnns3)CS[C@H]12)c1csc(N)n1`, the “fluorescence, % of fluorescent control” value was 0.124% (inactive).

In the case of `CCCCCCCCCCCCCC(=O)OCC(COP(=O)([O-])OCC[N+](C)(C)C)OC(=O)CCCCCCCCCCCCC` (stereo not given), the “fluorescence, % of fluorescent control” value was 0.0019% (inactive).

In the case of `CC(=O)OCC(=O)[C@@]1(O)CC[C@H]2[C@@H]3C[C@H](C)C4=CC(=O)C=C[C@]4(C)[C@H]3[C@@H](O)C[C@@]21C`, the “fluorescence, % of fluorescent control” value is 0.0381% (inactive).

In the case of `C[C@H]1O[C@@H](O[C@H]2CC[C@@]3(C)[C@H](CC[C@@H]4[C@@H]3C[C@@H](O)[C@]3(C)[C@@H](C5=CC(=O)OC5)CC[C@]43O)C2)C[C@H](O)[C@@H]1O[C@H]1C[C@H](O)[C@H](O[C@H]2C[C@H](O)[C@H](O[C@@H]3O[C@H](CO)[C@@H](O)[C@H](O)[C@H]3O)[C@@H](C)O2)[C@@H](C)O1`, the “fluorescence, % of fluorescent control” value was 0.0573% (inactive).

On to `CCCCCCCC/C=C\CCCCCCCC(=O)N(CCO)CCO`, for which the “fluorescence, % of fluorescent control” value is -0.0322% [at 91.3 µM] (inactive).

For the compound `C=CC[N@@+]12CC[C@@]34c5ccccc5N5/C=C6/[C@H]7C[C@H]8[C@@]9(CC[N@@+]8(CC=C)C/C7=C/CO)c7ccccc7N(/C=C(/[C@@H](C[C@@H]31)/C(=C\CO)C2)[C@H]54)[C@@H]69`, the “fluorescence, % of fluorescent control” value is 0.0225% [at 18.6 µM] (inactive).

On to `CC/C=C\C/C=C\C/C=C\C/C=C\C/C=C\CCCC(=O)O`, for which the “fluorescence, % of fluorescent control” value was 0.582% (inactive).

For the compound `C=CC[N+]1([C@H]2C[C@H]3[C@@H]4CC[C@H]5C[C@H](O)[C@@H](N6CCOCC6)C[C@]5(C)[C@H]4CC[C@]3(C)[C@H]2OC(C)=O)CCCC1`, the “fluorescence, % of fluorescent control” value was -0.152% (inactive).

As to `NC(=O)[C@@H]1CCCN1C(=O)[C@H](Cc1cnc[nH]1)NC(=O)[C@@H]1CCC(=O)N1`, the “fluorescence, % of fluorescent control” value is 0.118% (inactive).

Consider `COc1cccc2c1[C@@H]1CN(CCCCn3c(=O)[nH]c4c(sc5ncc(-c6ccccc6)nc54)c3=O)C[C@@H]1CO2`, for which the “fluorescence, % of fluorescent control” value was -0.0534% (inactive).

With `NC[C@H]1O[C@H](O[C@H]2[C@H](O)[C@@H](O[C@H]3O[C@H](CO)[C@@H](O)[C@H](N)[C@H]3O)[C@H](N)C[C@@H]2N)[C@H](N)C[C@@H]1O`, the “fluorescence, % of fluorescent control” value was -0.024% [at 18.6 µM] (inactive).

For `CC(=O)[C@]1(O)Cc2c(O)c3c(c(O)c2[C@@H](O[C@H]2C[C@H](N)[C@H](O)[C@H](C)O2)C1)C(=O)c1ccccc1C3=O`, the “fluorescence, % of fluorescent control” value is -0.217% (inactive).

For `CN1CCN(CCCN2c3ccccc3Sc3ccc(Cl)cc32)CC1`, the “fluorescence, % of fluorescent control” value was -0.0206% (inactive).

The record behind these values is PubChem BioAssay (Tox21).
